According to paper PMC7862700, “An all-to-all approach to the identification of sequence-specific readers for epigenetic DNA modifications on cytosine”:

Legend:
Experiment in all cases: DAPPL (digital affinity profiling via proximity ligation, sequencing); 10 mM Tris-HCl pH 7.5, 50 mM NaCl, 1 mM DTT, 4% glycerol, room temperature, 30 min; GST-TFs on glutathione beads, 16-mer random dsDNA library, 0.1% formaldehyde crosslink after washing; high values mean tight binding
Conditions in all cases: protein: recombinant; tags: N-terminal GST; dsDNA, one strand shown
ERF = molecular target: T1, ERF (Homo sapiens, UniProt P50548 1-548)
T1 sequence: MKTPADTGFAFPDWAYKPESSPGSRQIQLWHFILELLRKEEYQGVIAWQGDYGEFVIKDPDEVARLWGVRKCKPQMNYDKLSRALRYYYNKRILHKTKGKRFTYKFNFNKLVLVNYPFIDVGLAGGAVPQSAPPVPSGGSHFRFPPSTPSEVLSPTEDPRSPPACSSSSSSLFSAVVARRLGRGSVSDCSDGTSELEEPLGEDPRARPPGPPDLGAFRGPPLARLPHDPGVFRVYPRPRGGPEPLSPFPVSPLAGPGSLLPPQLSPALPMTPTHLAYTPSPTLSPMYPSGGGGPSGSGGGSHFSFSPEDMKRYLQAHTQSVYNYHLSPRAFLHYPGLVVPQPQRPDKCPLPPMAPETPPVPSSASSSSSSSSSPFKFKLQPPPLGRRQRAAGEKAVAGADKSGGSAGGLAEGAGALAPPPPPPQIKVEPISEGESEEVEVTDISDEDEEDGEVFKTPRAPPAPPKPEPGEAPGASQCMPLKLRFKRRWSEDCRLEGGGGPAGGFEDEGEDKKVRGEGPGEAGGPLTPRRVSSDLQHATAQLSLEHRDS
Summary of the method: (§1)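 Human transcription factors carrying a GST fusion were produced in yeast, bound to glutathione beads, tagged with DNA barcodes and pooled together with a tag-only sample. Each pool was held with 200 nmole of a random double-stranded 16-mer DNA library in Tris/NaCl/DTT/glycerol buffer for 30 min at room temperature, then washed, crosslinked in 0.1% formaldehyde, proximity-ligated with BsaI/T4 ligase (1 h, 37 °C), PCR-amplified and sequenced on an Illumina NextSeq500. Binding signal is the read frequency of each hexamer for a given factor divided by its frequency in the tag-only sample.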

ETV3L = molecular target: T2, ETV3L (Homo sapiens, UniProt Q6ZN32 1-361)
T2 sequence: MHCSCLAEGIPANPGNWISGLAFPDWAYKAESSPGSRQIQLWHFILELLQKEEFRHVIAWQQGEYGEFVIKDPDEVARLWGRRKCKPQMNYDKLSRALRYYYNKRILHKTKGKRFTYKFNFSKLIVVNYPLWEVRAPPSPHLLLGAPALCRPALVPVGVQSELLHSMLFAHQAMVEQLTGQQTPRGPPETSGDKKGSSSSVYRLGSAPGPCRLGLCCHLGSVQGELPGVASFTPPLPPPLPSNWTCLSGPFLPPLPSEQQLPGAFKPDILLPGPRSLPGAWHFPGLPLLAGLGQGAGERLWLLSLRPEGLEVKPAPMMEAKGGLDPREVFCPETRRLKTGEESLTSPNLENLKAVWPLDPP
Summary of the method: as §1

ETS2 = molecular target: T3, ETS2 (Homo sapiens, UniProt P15036 1-469)
T3 sequence: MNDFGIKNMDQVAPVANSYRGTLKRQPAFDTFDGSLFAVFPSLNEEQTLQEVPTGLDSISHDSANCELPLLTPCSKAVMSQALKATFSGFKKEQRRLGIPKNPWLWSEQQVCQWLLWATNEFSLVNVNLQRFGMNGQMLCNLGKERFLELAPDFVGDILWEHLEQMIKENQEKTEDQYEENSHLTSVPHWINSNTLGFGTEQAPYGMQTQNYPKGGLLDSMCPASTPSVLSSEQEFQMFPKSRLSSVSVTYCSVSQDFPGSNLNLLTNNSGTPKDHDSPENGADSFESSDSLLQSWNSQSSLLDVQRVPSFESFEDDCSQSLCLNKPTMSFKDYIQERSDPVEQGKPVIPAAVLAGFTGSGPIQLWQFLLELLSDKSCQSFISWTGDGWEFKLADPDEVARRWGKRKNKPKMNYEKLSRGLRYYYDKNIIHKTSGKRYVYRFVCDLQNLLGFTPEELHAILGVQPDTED
Summary of the method: as §1

SPDEF = molecular target: T4, SPDEF (Homo sapiens, UniProt O95238 1-335)
T4 sequence: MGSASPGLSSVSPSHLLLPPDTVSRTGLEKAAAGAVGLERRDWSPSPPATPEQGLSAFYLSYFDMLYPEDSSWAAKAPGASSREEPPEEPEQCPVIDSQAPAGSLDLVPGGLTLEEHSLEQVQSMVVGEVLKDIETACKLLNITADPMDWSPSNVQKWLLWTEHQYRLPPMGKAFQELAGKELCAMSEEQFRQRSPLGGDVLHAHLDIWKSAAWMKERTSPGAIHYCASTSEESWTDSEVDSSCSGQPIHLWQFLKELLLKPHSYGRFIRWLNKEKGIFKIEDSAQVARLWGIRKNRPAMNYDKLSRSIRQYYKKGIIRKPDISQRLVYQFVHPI
Summary of the method: as §1

ETV7 = molecular target: T5, ETV7 (Homo sapiens, UniProt Q9Y603 1-341)
T5 sequence: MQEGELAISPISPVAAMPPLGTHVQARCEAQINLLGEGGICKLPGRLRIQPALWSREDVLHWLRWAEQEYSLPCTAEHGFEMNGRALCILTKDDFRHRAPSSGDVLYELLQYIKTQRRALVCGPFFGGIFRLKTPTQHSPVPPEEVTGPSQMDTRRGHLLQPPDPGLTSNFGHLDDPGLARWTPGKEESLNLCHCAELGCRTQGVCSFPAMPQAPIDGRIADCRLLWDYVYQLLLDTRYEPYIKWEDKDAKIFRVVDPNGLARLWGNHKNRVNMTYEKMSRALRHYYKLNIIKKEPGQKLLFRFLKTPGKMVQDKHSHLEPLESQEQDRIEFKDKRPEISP
Summary of the method: as §1

ELF5 = molecular target: T6, ELF5 (Homo sapiens, UniProt Q9UKW6-2 1-255)
T6 sequence: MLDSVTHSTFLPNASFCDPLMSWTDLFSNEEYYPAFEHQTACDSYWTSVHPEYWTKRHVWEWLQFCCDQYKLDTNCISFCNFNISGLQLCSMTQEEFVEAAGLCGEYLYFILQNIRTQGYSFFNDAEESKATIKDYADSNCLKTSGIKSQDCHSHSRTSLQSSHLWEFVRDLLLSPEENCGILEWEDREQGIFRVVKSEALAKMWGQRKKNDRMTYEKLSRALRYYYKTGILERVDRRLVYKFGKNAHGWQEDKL
Summary of the method: as §1

ETV3 = molecular target: T7, ETV3 (Homo sapiens, UniProt P41162-2 1-143)
T7 sequence: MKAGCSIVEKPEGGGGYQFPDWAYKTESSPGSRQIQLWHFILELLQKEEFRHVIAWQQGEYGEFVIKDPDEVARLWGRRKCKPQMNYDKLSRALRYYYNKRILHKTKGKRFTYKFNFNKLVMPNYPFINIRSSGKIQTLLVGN
Summary of the method: as §1

ETV6 = ETV6 (Homo sapiens, UniProt P41212 1-452)
Summary of the method: as §1

ETV6, sequence (P41212 whole entry): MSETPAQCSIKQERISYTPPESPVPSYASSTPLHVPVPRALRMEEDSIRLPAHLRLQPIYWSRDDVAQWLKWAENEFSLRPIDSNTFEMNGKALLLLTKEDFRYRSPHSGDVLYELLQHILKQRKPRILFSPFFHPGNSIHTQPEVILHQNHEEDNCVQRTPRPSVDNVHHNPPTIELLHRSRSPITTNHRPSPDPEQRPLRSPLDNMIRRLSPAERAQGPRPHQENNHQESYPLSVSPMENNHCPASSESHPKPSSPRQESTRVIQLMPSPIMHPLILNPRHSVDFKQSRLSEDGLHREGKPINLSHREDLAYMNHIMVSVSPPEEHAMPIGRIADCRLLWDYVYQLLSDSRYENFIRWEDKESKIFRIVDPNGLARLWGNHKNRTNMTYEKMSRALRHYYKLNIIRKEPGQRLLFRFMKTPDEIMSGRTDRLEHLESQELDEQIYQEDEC

Sequence | binding signal (ERF) | binding signal (ETV3L) | binding signal (ETS2) | binding signal (SPDEF) | binding signal (ETV7) | binding signal (ELF5) | binding signal (ETV3) | binding signal (ETV6)
ACTGAC | 1.18 fold enrichment (6-mer frequency, TF over GST control) | 1.19 fold enrichment (6-mer frequency, TF over GST control) | 1.32 fold enrichment (6-mer frequency, TF over GST control) | 1.18 fold enrichment (6-mer frequency, TF over GST control) | 1.26 fold enrichment (6-mer frequency, TF over GST control) | 1.21 fold enrichment (6-mer frequency, TF over GST control) | 1.21 fold enrichment (6-mer frequency, TF over GST control) | 1.19 fold enrichment (6-mer frequency, TF over GST control)
CCGCGT | 1.08 fold enrichment (6-mer frequency, TF over GST control) | 1.11 fold enrichment (6-mer frequency, TF over GST control) | 1.13 fold enrichment (6-mer frequency, TF over GST control) | 1.12 fold enrichment (6-mer frequency, TF over GST control) | 1.21 fold enrichment (6-mer frequency, TF over GST control) | 1.27 fold enrichment (6-mer frequency, TF over GST control) | 1.13 fold enrichment (6-mer frequency, TF over GST control) | 1.16 fold enrichment (6-mer frequency, TF over GST control)
GTAACT | 1.22 fold enrichment (6-mer frequency, TF over GST control) | 1.28 fold enrichment (6-mer frequency, TF over GST control) | 1.25 fold enrichment (6-mer frequency, TF over GST control) | 1.2 fold enrichment (6-mer frequency, TF over GST control) | 1.12 fold enrichment (6-mer frequency, TF over GST control) | 1.24 fold enrichment (6-mer frequency, TF over GST control) | 1.25 fold enrichment (6-mer frequency, TF over GST control) | 1.25 fold enrichment (6-mer frequency, TF over GST control)
TGCTTG | 1.14 fold enrichment (6-mer frequency, TF over GST control) | 1.13 fold enrichment (6-mer frequency, TF over GST control) | 1.14 fold enrichment (6-mer frequency, TF over GST control) | 1.11 fold enrichment (6-mer frequency, TF over GST control) | 1.19 fold enrichment (6-mer frequency, TF over GST control) | 1.04 fold enrichment (6-mer frequency, TF over GST control) | 1.17 fold enrichment (6-mer frequency, TF over GST control) | 1.11 fold enrichment (6-mer frequency, TF over GST control)
GTATAC | 1.41 fold enrichment (6-mer frequency, TF over GST control) | 1.16 fold enrichment (6-mer frequency, TF over GST control) | 1.32 fold enrichment (6-mer frequency, TF over GST control) | 1.3 fold enrichment (6-mer frequency, TF over GST control) | 1.2 fold enrichment (6-mer frequency, TF over GST control) | 1.31 fold enrichment (6-mer frequency, TF over GST control) | 1.23 fold enrichment (6-mer frequency, TF over GST control) | 1.19 fold enrichment (6-mer frequency, TF over GST control)
CATATC | 1.42 fold enrichment (6-mer frequency, TF over GST control) | 1.38 fold enrichment (6-mer frequency, TF over GST control) | 1.36 fold enrichment (6-mer frequency, TF over GST control) | 1.76 fold enrichment (6-mer frequency, TF over GST control) | 1.24 fold enrichment (6-mer frequency, TF over GST control) | 1.32 fold enrichment (6-mer frequency, TF over GST control) | 1.32 fold enrichment (6-mer frequency, TF over GST control) | 1.26 fold enrichment (6-mer frequency, TF over GST control)
GTCCTT | 1.14 fold enrichment (6-mer frequency, TF over GST control) | 1.29 fold enrichment (6-mer frequency, TF over GST control) | 1.28 fold enrichment (6-mer frequency, TF over GST control) | 1.29 fold enrichment (6-mer frequency, TF over GST control) | 1.11 fold enrichment (6-mer frequency, TF over GST control) | 1.43 fold enrichment (6-mer frequency, TF over GST control) | 1.18 fold enrichment (6-mer frequency, TF over GST control) | 1.26 fold enrichment (6-mer frequency, TF over GST control)
AACACG | 1.14 fold enrichment (6-mer frequency, TF over GST control) | 1.15 fold enrichment (6-mer frequency, TF over GST control) | 1.25 fold enrichment (6-mer frequency, TF over GST control) | 1.22 fold enrichment (6-mer frequency, TF over GST control) | 1.13 fold enrichment (6-mer frequency, TF over GST control) | 1.22 fold enrichment (6-mer frequency, TF over GST control) | 1.3 fold enrichment (6-mer frequency, TF over GST control) | 1.23 fold enrichment (6-mer frequency, TF over GST control)
GTTACT | 1.24 fold enrichment (6-mer frequency, TF over GST control) | 1.1 fold enrichment (6-mer frequency, TF over GST control) | 1.21 fold enrichment (6-mer frequency, TF over GST control) | 1.18 fold enrichment (6-mer frequency, TF over GST control) | 1.25 fold enrichment (6-mer frequency, TF over GST control) | 1.17 fold enrichment (6-mer frequency, TF over GST control) | 1.28 fold enrichment (6-mer frequency, TF over GST control) | 1.21 fold enrichment (6-mer frequency, TF over GST control)
GAACCC | 1.03 fold enrichment (6-mer frequency, TF over GST control) | 1.19 fold enrichment (6-mer frequency, TF over GST control) | 1.13 fold enrichment (6-mer frequency, TF over GST control) | 1.17 fold enrichment (6-mer frequency, TF over GST control) | 1.16 fold enrichment (6-mer frequency, TF over GST control) | 1.14 fold enrichment (6-mer frequency, TF over GST control) | 1.07 fold enrichment (6-mer frequency, TF over GST control) | 1.21 fold enrichment (6-mer frequency, TF over GST control)
CTCGCC | 1.4 fold enrichment (6-mer frequency, TF over GST control) | 1.2 fold enrichment (6-mer frequency, TF over GST control) | 1.25 fold enrichment (6-mer frequency, TF over GST control) | 1.07 fold enrichment (6-mer frequency, TF over GST control) | 1.16 fold enrichment (6-mer frequency, TF over GST control) | 1.26 fold enrichment (6-mer frequency, TF over GST control) | 1.2 fold enrichment (6-mer frequency, TF over GST control) | 1.29 fold enrichment (6-mer frequency, TF over GST control)
TGCGAA | 1.07 fold enrichment (6-mer frequency, TF over GST control) | 1.1 fold enrichment (6-mer frequency, TF over GST control) | 1.1 fold enrichment (6-mer frequency, TF over GST control) | 1.2 fold enrichment (6-mer frequency, TF over GST control) | 1.18 fold enrichment (6-mer frequency, TF over GST control) | 1.13 fold enrichment (6-mer frequency, TF over GST control) | 1.16 fold enrichment (6-mer frequency, TF over GST control) | 1.09 fold enrichment (6-mer frequency, TF over GST control)
TACTTA | 1.29 fold enrichment (6-mer frequency, TF over GST control) | 1.2 fold enrichment (6-mer frequency, TF over GST control) | 1.25 fold enrichment (6-mer frequency, TF over GST control) | 1.14 fold enrichment (6-mer frequency, TF over GST control) | 1.21 fold enrichment (6-mer frequency, TF over GST control) | 1.14 fold enrichment (6-mer frequency, TF over GST control) | 1.17 fold enrichment (6-mer frequency, TF over GST control) | 1.28 fold enrichment (6-mer frequency, TF over GST control)
TCAATT | 1.13 fold enrichment (6-mer frequency, TF over GST control) | 1.29 fold enrichment (6-mer frequency, TF over GST control) | 1.17 fold enrichment (6-mer frequency, TF over GST control) | 1.15 fold enrichment (6-mer frequency, TF over GST control) | 1.12 fold enrichment (6-mer frequency, TF over GST control) | 1.13 fold enrichment (6-mer frequency, TF over GST control) | 1.21 fold enrichment (6-mer frequency, TF over GST control) | 1.14 fold enrichment (6-mer frequency, TF over GST control)
GTAATC | 1.08 fold enrichment (6-mer frequency, TF over GST control) | 1.12 fold enrichment (6-mer frequency, TF over GST control) | 1.16 fold enrichment (6-mer frequency, TF over GST control) | 1.12 fold enrichment (6-mer frequency, TF over GST control) | 1.17 fold enrichment (6-mer frequency, TF over GST control) | 1.18 fold enrichment (6-mer frequency, TF over GST control) | 1.1 fold enrichment (6-mer frequency, TF over GST control) | 1.2 fold enrichment (6-mer frequency, TF over GST control)
